# The panel holds about 83,000 compounds, 20% with a hit somewhere; the sample as a whole holds those more often.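 In brief: 96-well plates, 48 h treatment, single concentration, percent growth endpoint.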 Calls of active or inactive are those of the source. How the source made its calls: active means growth percent below 10; inactive means the rest.
# Tested on: HL-60(TB) leukemia
# Assay: NCI-60 one-dose screen, 48 h (100 = growth as untreated, 0 = no growth, -100 = all killed)
# Details: 10 µM unless noted
row,Compound,growth
1,O=C(c1ccc(O)cc1)C1[C@H](c2ccc(Cl)cc2)[C@@H](c2ccccc2)NC12C(=O)Nc1ccc(Cl)cc12 (stereo not given in full),38.5% (inactive)
2,O=S(=O)(Oc1ccc(-c2cn3ccoc3n2)cc1)c1cccc(C(F)(F)F)c1,105% (inactive)
3,NS(=O)(=O)c1cccc(Nc2nc(SCC(=O)c3ccc(Cl)cc3)nc3c2CCC3)c1,111% (inactive)
4,O=C(NNc1nc2cc(F)ccc2n2c(CO)ccc12)c1cnccn1,-27.4% (active)
5,O=C(CSc1nc2ccccc2c(=O)n1-c1ccc(Cl)cc1)N/N=C/c1ccc(N2CCCCC2)cc1,108% (inactive)
6,CNC(=O)c1cc(Oc2ccc3nc(NC(=O)c4ccc(N5CCOCC5)c(C(F)(F)F)c4)sc3c2)ccn1,94.2% (inactive)
7,COc1cc(OC)c(C2C(Cl)C(=O)N2Nc2ncnc3ccccc23)cc1OC (stereo not given),108% (inactive)
8,C=CCn1c(SCC(=O)Nc2ccc(C(=O)/C=C/c3cc(OC)c(OC)c(OC)c3)cc2)nnc1-c1c[nH]c2ccccc12,-15.1% (active)
9,O=C(CCCCCCNC(=O)C(O)(O)C(F)(F)F)Nc1nc2ccccc2s1,11.3% (inactive)
10,OC1CCN(CCCOc2c3ccc(Cl)cc3nc3c2oc2ccc(Cl)cc23)CC1,22.4% (inactive)
11,CC1=C(C)C(=O)C(Nc2ccc3c(c2)OCO3)=C(Br)C1=O,44.2% (inactive)
12,O=C(NNc1nc2cc(F)c(F)cc2n2cccc12)c1cnccn1,3.67% (active)
13,CN1CCN(c2ccc(Nc3nc(NCCCNS(=O)(=O)c4ccccc4)c4sccc4n3)cc2)CC1,-32.9% (active)
14,O=C(NCCNc1cc(-c2cn(-c3ccccc3)nc2-c2cccc(O)c2)ccn1)Nc1ccc(Cl)c(C(F)(F)F)c1,84.2% (inactive)
15,O=C(/C=C/c1cc(Cl)ccc1Cl)Nc1ncc(Cc2ccc(Cl)cc2)s1,-7.21% (active)
16,Nc1c(C(=O)c2ccc(Br)cc2)oc2nc(-c3cnccn3)cc(-c3cccs3)c12,100% (inactive)
17,Cc1cc(NS(=O)(=O)c2ccc(NC(=O)CSc3nc4ccccc4c(=O)n3-c3ccccc3)cc2)no1,110% (inactive)
18,COc1ccc2c(c1)c(/C=N/Nc1ccnc3cc(Cl)ccc13)cn2C,-52.2% (active)

row,Compound,growth
1,O=C(NCCCCCCNC(=O)c1c2c(nc3ccccc13)-c1cccnc1SC2)c1c2c(nc3ccccc13)-c1cccnc1SC2,24% (inactive)
2,Cn1ncc2c(C(=O)c3ccc(F)cc3)nc(C(C)(C)C)nc21,91.2% (inactive)
3,COc1cc2cc(Oc3ccc(NC(=O)c4cc(C(F)(F)F)cc(C(F)(F)F)c4)cc3)c(C)nc2cc1OCCN1CCOCC1,89.4% (inactive)
4,O=C1c2ccccc2C23C(=C(c4cncnc4)c4ccccc42)CCCN13 (stereo not given),112% (inactive)
5,O=C(CSc1nc2ccccc2c(=O)n1-c1ccccc1)Nc1ccc(-c2nc3ccc([N+](=O)[O-])cc3[nH]2)cc1,89.3% (inactive)
6,CCN(CC)c1cn(-c2ccc(S(N)(=O)=O)cc2)nn1,105% (inactive)
7,CNC(=O)c1cc(N2CCc3cc(NC(=O)Nc4ccc(N5CCN(C)CC5)c(C(F)(F)F)c4)ccc32)ccn1,79% (inactive)
8,COc1cc(/C=C/C(=O)c2ccc(NC(=O)CSc3nnc(-c4ccc5nc(-c6ccccc6)[nH]c5c4)o3)cc2)cc(OC)c1OC,69% (inactive)
9,O=C(NNc1nc2cc(F)ccc2n2cncc12)c1cnccn1,10.8% (inactive)
10,COc1ccc([C@H]2[C@H](O)C(=O)N2c2cc(OC)c(OC)c(OC)c2)cc1F,-13% (active)
11,CN1CCN(Cc2ccc(NC(=O)c3cncc(C#Cc4cnc5[nH]ncc5c4)c3)cc2C(F)(F)F)CC1,8.94% (active)
12,O=C1[C@H]2Cc3c([nH]c4ccccc34)[C@H](c3ccc(Br)cc3)N2C(=O)CN1C1CCN(CC2CCCCC2)CC1,56.9% (inactive)
13,N#C/C(=C\c1ccc2ccccc2c1)C(=O)Nc1sc2c(c1C#N)CCC2,103% (inactive)
14,COC(=O)c1[nH]nc2c1C1(C(=O)N(C)c3ccccc31)C(C#N)=C(N)O2 (stereo not given),107% (inactive)
15,C#C[C@]1(O)CC[C@H]2[C@@H]3CC=C4c5sc(Nc6ccc(C)cn6)nc5CC[C@]4(C)[C@H]3CC[C@@]21C,-43.3% (active)
16,Nc1ncc(-c2ccc3ncnc(NCc4ccccc4)c3c2)cn1,44.1% (inactive)
17,COC(=O)[C@@]1(C)CC[C@]2(C)CC[C@]3(C)C(=CC(=O)[C@@H]4[C@@]5(C)Cc6c(n(CC#CCN7CCN(C)CC7)c7ccccc67)C(C)(C)[C@@H]5CC[C@]43C)[C@@H]2C1,3.4% (active)
